The values that follow come from PubChem BioAssay (EPA / NIEHS).

For orientation: AC50 means the concentration at which the activity in the assay is half-maximal.

The target of experiment [1] is bovine Estrogen Receptor (ER), ESR1 (gene 407238) (UniProt P49884). Nature of the experiment: NVS_NR_bER: NovaScreen (NVS) Nuclear Receptor Binding Assay for bovine Estrogen Receptor (ER) (AID 2283345).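 Also: actives lower the bound radioligand count which means they displace the ER ligand.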 An outline of the steps: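 Bovine uterine membranes; tritiated or iodinated radioligand; competitive displacement; 18 h; scintillation read; DMSO negative control; 25 uM duplicates, then concentration series for actives.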

Experiment [2] deals with Estrogen receptor (Homo sapiens) (UniProt P03372). Nature of the experiment: OT_ER_ERaERa_1440: Odyssey Thera (OT) 24-hour HEK293T Protein-Complementation Assay for Estrogen Receptor-alpha/-alpha Homodimer (AID 2283349).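 Also: hits raise fluorescence above DMSO for agonists and antagonists alike.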 An outline of the steps: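 Protein-fragment complementation between two human ERα ligand-binding domains (aa 310-547) in stably transfected HEK293T cells was monitored after 24 h treatment, using fluorescence intensity relative to vehicle controls.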

The target is the same in experiment [3]. The experiment is described as follows: OT_ER_ERaERa_0480: Odyssey Thera (OT) 8-hour HEK293T Protein-Complementation Assay for Estrogen Receptor-alpha/-alpha Homodimer (AID 2283351).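 Also: rise in fluorescence from reassembled reporter fragments on ERα LBD homodimer in nucleus or whole cell.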 An outline of the steps: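 HEK293T, stable ERα LBD (aa 310-547) PCA homodimer; 8 h compound exposure; fluorescence intensity, laser scanning cytometer; positive fitting direction, DMSO baseline.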

Experiment [4] deals with human Peroxisome Proliferator-activated Receptor alpha (PPARa), PPARA (gene 5465) (UniProt Q07869). Nature of the experiment: NVS_NR_hPPARa: NovaScreen (NVS) Nuclear Receptor Binding Assay for human Peroxisome Proliferator-activated Receptor alpha (PPARa) (AID 2283359).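 Also: activity means loss of TR-FRET signal versus DMSO baseline.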 An outline of the steps: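 Chemicals were first screened in duplicate at 25 uM, and active ones were retested across concentration series. Binding was monitored by TR-FRET one hour after dosing, with decreased signal against DMSO counted as activity.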

Experiment [5] concerns the target rat Glutamate, MK-801 Agonist Site (GluNMDA_MK801), Grin1 (gene 24408) (UniProt P35439). The experiment is described as follows: NVS_LGIC_rGluNMDA_MK801_Agonist: NovaScreen (NVS) Ligand-Gated Ion Channel Assay for rat Glutamate, MK-801 Agonist Site (GluNMDA_MK801) (AID 2283340). An outline of the steps: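 Radioligand binding at MK-801 site in rat forebrain membranes, 1.5 h incubation, filter-based scintillation counting. Initially 25 uM in duplicate; actives then run in concentration-response up to 50 uM, fitted for gain of signal versus DMSO.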

Experiment [6] deals with T1, Estrogen receptor (Homo sapiens) + Estrogen receptor beta (Homo sapiens) (UniProt P03372+Q92731). The experiment is described as follows: OT_ER_ERaERb_0480: Odyssey Thera (OT) 8-hour HEK293T Protein-Complementation Assay for Estrogen Receptor-alpha/-beta Heterodimer (AID 2283352). An outline of the steps:
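Fluorescence intensity readout from a protein-fragment complementation reporter in HEK293T; ER-alpha/ER-beta LBD heterodimer. Dosing 8 h. Gain-of-signal fit relative to DMSO negative control; laser scanning cytometry of whole-well cell population.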

The target of experiment [7] is Estrogen receptor beta (Homo sapiens) (UniProt Q92731). Nature of the experiment: OT_ER_ERbERb_0480: Odyssey Thera (OT) 8-hour HEK293T Protein-Complementation Assay for Estrogen Receptor-beta/-beta Homodimer (AID 2283357).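 Also: active means signal gain over DMSO baseline.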 An outline of the steps:
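Cells (HEK293T, stable ER-beta LBD PCA pair) are treated 8 hours, fixed and Draq5-stained; signal is fluorescence intensity increase relative to vehicle, fitted in the gain direction.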

For a further experiment, the target named is PGR (gene 5241) (UniProt P06401). The experiment is described as follows: NVS_NR_hPR: NovaScreen (NVS) Nuclear Receptor Binding Assay for human Progestron Receptor (PR) (AID 2283360).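 Also: active means loss of bound radioligand signal versus DMSO baseline.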 An outline of the steps:
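Competitive displacement of a labelled radioligand from T47D-derived receptor protein is measured in a cell-free format. Initial testing uses 25 uM in duplicate, with positive and negative controls on every plate.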

Experiment [8] concerns guinea pig Histamine Receptor (H2), gene 100729734. Nature of the experiment: NVS_GPCR_gH2: NovaScreen (NVS) G Protein-Coupled Receptor Assay for guinea pig Histamine Receptor (H2) (AID 2283342). An outline of the steps:
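Radioligand displacement on guinea pig striatal membranes, 1 h after dosing, filter-based scintillation counting; loss of signal versus DMSO. Single-point screen at 25 uM in duplicate, then concentration-response up to 50 uM.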

Experiment [9] has as its target human Constitutive Androstane Receptor (CAR), NR1I3 (gene 9970) (UniProt Q14994). The experiment is described as follows: NVS_NR_hCAR_Antagonist: NovaScreen (NVS) Nuclear Receptor Binding Assay for human Constitutive Androstane Receptor Antagonism (CAR) (AID 2283344). An outline of the steps: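 Cell-free TR-FRET binding read 1 h after dosing, antagonist mode; loss of signal versus DMSO baseline. Primary screen in duplicate at a single 25 uM; actives retested in concentration series.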

For experiment [10], the target named is Androgen Receptor/SRC-1 Co-activator, AR (gene 367) (UniProt P10275). The experiment is described as follows: OT_AR_ARSRC1_0960: Odyssey Thera (OT) 16-hour HEK293T Protein-Complementation Assay for Androgen Receptor/SRC-1 Co-activator (AID 2283353).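 Also: actives raise the signal above DMSO so potency reflects increased AR and SRC-1 complex.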 The procedure, abridged:
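Split-Venus PCA, AR/SRC-1 fusions, stable HEK293T; 16 h compound exposure; imaged at 488 and 635 nm; N/C ratio (488 nm channel), min 400 cells/image; positive-direction fit, DMSO baseline.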

In a further experiment the test system is NCBI gene 100848466. Nature of the experiment: NVS_NR_bPR: NovaScreen (NVS) Nuclear Receptor Binding Assay for bovine Progextron Receptor (PR) (AID 2283343). An outline of the steps:
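Membranes from bovine uterus; radiolabelled ligand plus test chemical; 18 h; scintillation read-out. Activity = signal loss vs DMSO. Primary: 25 uM, duplicate; secondary: concentration series.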

For experiment [11], the target named is Androgen Receptor/SRC-1 Co-activator, AR (gene 367) (UniProt P10275). The experiment is described as follows: OT_AR_ARSRC1_0480: Odyssey Thera (OT) 8-hour HEK293T Protein-Complementation Assay for Androgen Receptor/SRC-1 Co-activator (AID 2283354).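 Also: hits raise the complementation signal above DMSO so AC50 marks enhancers.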 An outline of the steps: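 Measures AR/SRC-1 binding by Venus YFP fragment complementation in HEK293T stable lines at 8 h post-dose. Imaging quantifies the 488nm nucleus/cytoplasm ratio in ≥400 cells; DMSO defines baseline.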

The target in experiment [12] is T1, Estrogen receptor (Homo sapiens) + Estrogen receptor beta (Homo sapiens). Nature of the experiment: OT_ER_ERaERb_1440: Odyssey Thera (OT) 24-hour HEK293T Protein-Complementation Assay for Estrogen Receptor-alpha/-beta Homodimer (AID 2283356).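 Also: heteromer of ER alpha and ER beta binding domains; hits raise reporter fluorescence and both agonists and antagonists give an increase.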 An outline of the steps:
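Readout: mean fluorescence intensity in nucleus (agonists) or nucleus plus cytoplasm (antagonists), read by laser scanning cytometer after 24 h compound exposure of HEK293T cells carrying ERα/ERβ LBD fragment-complementation constructs; DMSO baseline.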

In experiment [13] the target is Bile acid receptor (Homo sapiens) (UniProt Q96RI1). Nature of the experiment: NVS_NR_hFXR_Antagonist: NovaScreen (NVS) Nuclear Receptor Binding Assay for human Farnesoid X Receptor Antagonism (FXR) (AID 2283350). The procedure, abridged: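 Cell-free TR-FRET ligand-binding read-out on human FXR (NR1H4) in antagonist mode, measured 1 h after dosing. Primary screen in duplicate at 25 uM, actives retested in concentration series; signal loss scored versus DMSO.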

Experiment [14] deals with Retinoic acid receptor alpha (Homo sapiens) (UniProt P10276). The experiment is described as follows: NVS_NR_hRAR_Antagonist: NovaScreen (NVS) Nuclear Receptor Binding Assay for human Retinoic Acid Alpha Receptor Antagonism (RAR) (AID 2283358). The procedure, abridged:
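TR-FRET, cell-free, antagonist format; 2 h incubation after dosing; DMSO = baseline; signal loss fitted; 25 uM duplicate primary, then conc. series.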

Experiment [15] has as its target rat Glycine Receptor, Strychnine-sensitive (GlyRStrySens), Glra1 (gene 25674) (UniProt P07727). The experiment is described as follows: NVS_LGIC_rGlyRStrySens: NovaScreen (NVS) Ligand-Gated Ion Channel Assay for rat Glycine Receptor, Strychnine-sensitive (GlyRStrySens) (AID 2283341). An outline of the steps:
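Radioligand displacement on rat spinal cord membranes, 1 hr, filter scintillation read-out. Single-concentration duplicate screen at 25 uM; chemicals meeting threshold (e.g., 30% inhibition) rerun in concentration-response up to 50 uM. Loss of binding fitted versus DMSO.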

Records with an inconclusive call do not appear. Activity calls are given as the source filed them. The calls were made as follows: active = hit-call score of the fitted dose curve at least 0.9, where 1 is the maximum; inconclusive = response in the unintended direction; inactive = score below 0.9.

human Peroxisome Proliferator-activated Receptor alpha (PPARa), PPARA (gene 5465), sequence (Q07869 whole entry, looked up): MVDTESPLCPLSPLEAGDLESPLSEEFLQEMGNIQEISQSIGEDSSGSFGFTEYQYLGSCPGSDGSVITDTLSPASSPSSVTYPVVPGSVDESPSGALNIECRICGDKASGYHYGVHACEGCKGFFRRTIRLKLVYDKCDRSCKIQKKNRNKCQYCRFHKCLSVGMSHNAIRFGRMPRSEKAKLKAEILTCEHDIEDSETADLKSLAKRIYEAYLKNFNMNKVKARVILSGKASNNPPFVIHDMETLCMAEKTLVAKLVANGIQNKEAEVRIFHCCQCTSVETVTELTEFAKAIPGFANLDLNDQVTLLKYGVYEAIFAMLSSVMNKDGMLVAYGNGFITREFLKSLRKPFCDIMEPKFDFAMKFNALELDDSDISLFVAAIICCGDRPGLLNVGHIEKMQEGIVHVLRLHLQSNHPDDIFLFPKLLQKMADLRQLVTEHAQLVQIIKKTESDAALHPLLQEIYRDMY
Androgen Receptor/SRC-1 Co-activator, AR (gene 367), sequence (P10275 whole entry, looked up, the tested form may be a part): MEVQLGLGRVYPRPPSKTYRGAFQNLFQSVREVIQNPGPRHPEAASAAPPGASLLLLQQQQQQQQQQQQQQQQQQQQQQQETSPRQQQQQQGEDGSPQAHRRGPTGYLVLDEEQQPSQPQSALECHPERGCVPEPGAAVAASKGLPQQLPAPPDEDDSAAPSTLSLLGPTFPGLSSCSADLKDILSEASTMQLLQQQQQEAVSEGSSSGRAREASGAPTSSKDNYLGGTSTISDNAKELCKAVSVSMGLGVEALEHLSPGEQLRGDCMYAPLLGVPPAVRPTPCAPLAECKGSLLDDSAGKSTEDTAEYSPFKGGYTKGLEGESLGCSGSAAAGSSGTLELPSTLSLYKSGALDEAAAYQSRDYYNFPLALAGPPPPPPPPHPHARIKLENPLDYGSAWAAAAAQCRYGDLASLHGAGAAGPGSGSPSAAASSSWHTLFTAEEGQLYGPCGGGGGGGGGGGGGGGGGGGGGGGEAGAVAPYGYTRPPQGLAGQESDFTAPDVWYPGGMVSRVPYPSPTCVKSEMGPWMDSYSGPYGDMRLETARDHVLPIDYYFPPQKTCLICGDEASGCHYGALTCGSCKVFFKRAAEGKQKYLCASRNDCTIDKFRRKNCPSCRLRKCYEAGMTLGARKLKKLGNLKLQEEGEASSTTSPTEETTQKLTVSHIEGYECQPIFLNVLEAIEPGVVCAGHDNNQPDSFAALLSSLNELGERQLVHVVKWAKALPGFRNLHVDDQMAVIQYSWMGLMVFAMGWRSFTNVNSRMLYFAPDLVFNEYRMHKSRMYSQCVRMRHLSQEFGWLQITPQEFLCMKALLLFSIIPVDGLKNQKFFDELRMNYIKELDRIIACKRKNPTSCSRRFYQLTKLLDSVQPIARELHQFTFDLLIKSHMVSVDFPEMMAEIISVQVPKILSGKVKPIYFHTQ
T1 sequence (P03372 whole entry, looked up, the tested form may be a part): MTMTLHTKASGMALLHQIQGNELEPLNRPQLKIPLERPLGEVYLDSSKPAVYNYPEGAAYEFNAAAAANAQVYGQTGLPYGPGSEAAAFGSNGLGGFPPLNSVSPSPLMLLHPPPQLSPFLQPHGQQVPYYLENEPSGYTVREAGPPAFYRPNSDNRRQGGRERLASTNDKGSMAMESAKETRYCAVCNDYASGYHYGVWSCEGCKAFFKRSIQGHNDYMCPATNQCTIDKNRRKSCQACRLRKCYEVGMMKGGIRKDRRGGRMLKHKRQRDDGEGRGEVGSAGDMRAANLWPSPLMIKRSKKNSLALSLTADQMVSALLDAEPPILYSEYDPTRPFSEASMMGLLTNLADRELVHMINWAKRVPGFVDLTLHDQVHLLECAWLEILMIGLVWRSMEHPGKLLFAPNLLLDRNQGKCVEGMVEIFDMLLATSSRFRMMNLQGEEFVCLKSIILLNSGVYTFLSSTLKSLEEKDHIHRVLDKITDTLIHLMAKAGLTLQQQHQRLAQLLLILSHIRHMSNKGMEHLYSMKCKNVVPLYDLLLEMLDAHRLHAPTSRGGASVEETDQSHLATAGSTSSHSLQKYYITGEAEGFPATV
T1 sequence (Q92731 whole entry, looked up, the tested form may be a part): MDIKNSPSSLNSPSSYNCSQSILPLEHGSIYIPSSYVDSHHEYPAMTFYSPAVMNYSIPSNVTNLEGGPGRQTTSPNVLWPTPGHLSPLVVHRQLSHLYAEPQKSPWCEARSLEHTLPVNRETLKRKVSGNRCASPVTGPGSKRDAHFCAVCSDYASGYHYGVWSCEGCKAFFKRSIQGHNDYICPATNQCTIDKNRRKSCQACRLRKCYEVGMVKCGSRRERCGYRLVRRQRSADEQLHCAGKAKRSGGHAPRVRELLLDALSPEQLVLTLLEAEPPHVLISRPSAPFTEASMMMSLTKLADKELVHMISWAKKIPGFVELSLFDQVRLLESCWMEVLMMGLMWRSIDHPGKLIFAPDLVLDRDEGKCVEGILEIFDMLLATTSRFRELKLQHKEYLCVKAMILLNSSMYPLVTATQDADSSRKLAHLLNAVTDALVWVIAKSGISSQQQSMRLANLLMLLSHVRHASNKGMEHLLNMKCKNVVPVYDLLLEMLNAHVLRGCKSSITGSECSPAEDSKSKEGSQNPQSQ
Estrogen receptor (Homo sapiens), sequence (P03372 whole entry, looked up, the tested form may be a part): as the sequence (P03372 whole entry, looked up, the tested form may be a part) above
bovine Estrogen Receptor (ER), ESR1 (gene 407238), sequence (P49884 whole entry, looked up): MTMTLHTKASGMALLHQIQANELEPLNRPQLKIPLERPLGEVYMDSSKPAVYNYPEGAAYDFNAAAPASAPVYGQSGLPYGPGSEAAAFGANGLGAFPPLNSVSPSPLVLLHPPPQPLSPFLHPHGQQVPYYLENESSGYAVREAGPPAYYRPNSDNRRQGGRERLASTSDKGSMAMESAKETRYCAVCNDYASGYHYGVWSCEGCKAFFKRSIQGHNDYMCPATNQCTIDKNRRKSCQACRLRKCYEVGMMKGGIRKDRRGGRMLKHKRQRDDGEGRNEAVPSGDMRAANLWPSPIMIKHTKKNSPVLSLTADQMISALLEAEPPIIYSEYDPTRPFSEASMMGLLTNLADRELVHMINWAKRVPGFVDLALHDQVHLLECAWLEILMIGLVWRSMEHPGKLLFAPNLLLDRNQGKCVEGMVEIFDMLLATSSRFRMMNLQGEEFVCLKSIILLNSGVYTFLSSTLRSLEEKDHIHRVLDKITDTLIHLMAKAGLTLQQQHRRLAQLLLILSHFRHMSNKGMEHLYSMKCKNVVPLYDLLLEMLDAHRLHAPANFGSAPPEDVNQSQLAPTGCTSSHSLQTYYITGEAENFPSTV
human Constitutive Androstane Receptor (CAR), NR1I3 (gene 9970), sequence (Q14994 whole entry, looked up): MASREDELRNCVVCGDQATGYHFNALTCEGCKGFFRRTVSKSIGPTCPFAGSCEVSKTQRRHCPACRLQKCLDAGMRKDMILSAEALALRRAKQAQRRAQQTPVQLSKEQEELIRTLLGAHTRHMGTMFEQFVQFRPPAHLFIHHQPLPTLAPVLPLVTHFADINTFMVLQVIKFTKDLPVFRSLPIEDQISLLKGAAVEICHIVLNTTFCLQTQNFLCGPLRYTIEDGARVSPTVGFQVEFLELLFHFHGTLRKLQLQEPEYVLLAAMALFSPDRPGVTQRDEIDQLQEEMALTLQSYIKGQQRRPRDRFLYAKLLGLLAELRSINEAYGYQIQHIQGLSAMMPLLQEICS
Estrogen receptor beta (Homo sapiens), sequence (Q92731 whole entry, looked up, the tested form may be a part): as the sequence (Q92731 whole entry, looked up, the tested form may be a part) above

Turning to `CCCCCCCCCCCCCCCCCC(=O)O`, the compound was called inactive in [1], in experiment [2] and in [3]. The concentration at half-maximal activity (AC50) in experiment [4] is 0.608 µM (active).

For `CC(C)c1ccc(C(=O)N=C(N)N)cc1S(C)(=O)=O`, the outcome in [5], in experiment [1], in experiment [2], in experiment [6] and in experiment [7] was inactive.

Turning to `CCCCCCCC=O`, the compound was classed as inactive in [1], in experiment [2], in [3], in experiment [6], in experiment [7] and in [4]. For the same compound, in the experiment with PGR (gene 5241), the compound was classed as inactive.

As for `NC(=O)Cn1c(=O)cc(CCN2CCN(c3nccc4sccc34)CC2)c2ccc(F)cc21`, the AC50 in experiment [8] was 1.82 µM (active). Also, the compound was called inactive in [2] and in experiment [3].

Turning to `CCCCCCCCCCC`, the outcome in [9], in experiment [2], in experiment [3], in experiment [6] and in [10] was inactive.

As for `O=[N+]([O-])C(CO)(CO)CO`, the result (with NCBI gene 100848466; in experiment [2]; in experiment [3]) was inactive.

As for `O=C(O)Cc1ccccc1Nc1c(Cl)cccc1Cl`, the result in experiment [1], in [2], in experiment [6] and in experiment [11] was inactive.

As for `CCCc1cc(=O)[nH]c(=S)[nH]1`, in experiment [1], the AC50 is 25 µM (active). The outcome in experiment [2] and in [3] was inactive.

On to `CN1CCN(Cc2cc(-c3ccc4[nH]c(=O)oc4c3)co2)[C@@H](c2ccc(F)cc2)C1`, for which the AC50 in experiment [8] is 0.445 µM (active). Moreover, the compound was classed as inactive in [1].

With `Cc1ccc(C(C)C)c(O)c1`, the compound was called inactive in [9], in [2], in [3], in experiment [6], in [12] and in experiment [4]. The AC50 in experiment [7] is 33.9 µM (active).

Take `CCCCc1ccc2c(n1)[C@@H](c1ccc(OC)cc1C[C@H](C)C(=O)O)[C@H](C(=O)O)[C@H]2c1ccc2c(c1)OCO2`: the outcome in [9], in [2], in [3], in [6] and in experiment [12] was inactive.

With `Cc1ccc(Cl)cc1`, the compound was called inactive in experiment [1], in experiment [2], in experiment [13] and in [3].

For `O=C(OCCCCCOC(=O)c1ccccc1)c1ccccc1`, the compound was classed as inactive in experiment [9], in experiment [2] and in experiment [3].

Turning to `CNCc1cc(F)ccc1Oc1ccc(Cl)c(Cl)c1`, the outcome (in experiment [1]; in experiment [2]; in [3]; in experiment [12]; in experiment [7]; in the experiment with PGR (gene 5241)) was inactive.

Consider `CCc1c(C(=O)NN2CCCCC2)nn(-c2ccc(Cl)cc2Cl)c1-c1ccc(Br)cc1`, for which the compound was classed as inactive in [8], in experiment [9], in [1], in experiment [2], in experiment [3] and in experiment [6]. The outcome in [7] and in experiment [14] was inactive.

For `Cc1ccc(C)c(O)c1C`, the compound was classed as inactive in experiment [15], in [2], in [3], in [10] and in [11].

Regarding `COc1ccc(S(=O)(=O)N2C(=O)[C@@](c3ccccc3OC)(N3C[C@H](O)C[C@H]3C(=O)N(C)C)c3cc(Cl)ccc32)c(OC)c1`, the result in [1], in experiment [2] and in experiment [3] was inactive. Further, the figures for the AC50 in [10] and in experiment [11] were 40.4 µM (active) and 27.2 µM (active), respectively.

As for `COc1cc(C=O)ccc1O`, the outcome in experiment [1], in experiment [2], in [13], in [3], in experiment [6] and in experiment [10] was inactive. Also, the outcome in [11] and in experiment [7] was inactive.
